Data on 96 molecules can be found in PubChem BioAssay AID778 (Sanford-Burnham Center for Chemical Genomics, 2007).

Hit rate of the full screen: of about 96,000 compounds, about 20,000 (21%) were called active. These entries were drawn from the full list. Values without a mark were called inactive.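 How the source made its calls: active means CYP2C19 inhibition above a set limit at 5 µM in the primary screen (cut at about 50% in these data); inactive means the rest.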

In this test the target is Cytochrome P450 2C19 (Homo sapiens) (UniProt P33261). Nature of the test: blockers of cytochrome P450 2C19 activity – biochemical, luminescence, ADME assay, primary screen (AID 778).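 Further: plate controls were negative control wells for no effect and 2.5 mM tranylcypromine positive control for full effect.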 As to conditions: CYP2C19 Supersomes, luciferin-H EGE luminescence, 30 min; at 5 µM; hits give high values.
Sequence of Cytochrome P450 2C19 (Homo sapiens) (P33261 whole entry, looked up): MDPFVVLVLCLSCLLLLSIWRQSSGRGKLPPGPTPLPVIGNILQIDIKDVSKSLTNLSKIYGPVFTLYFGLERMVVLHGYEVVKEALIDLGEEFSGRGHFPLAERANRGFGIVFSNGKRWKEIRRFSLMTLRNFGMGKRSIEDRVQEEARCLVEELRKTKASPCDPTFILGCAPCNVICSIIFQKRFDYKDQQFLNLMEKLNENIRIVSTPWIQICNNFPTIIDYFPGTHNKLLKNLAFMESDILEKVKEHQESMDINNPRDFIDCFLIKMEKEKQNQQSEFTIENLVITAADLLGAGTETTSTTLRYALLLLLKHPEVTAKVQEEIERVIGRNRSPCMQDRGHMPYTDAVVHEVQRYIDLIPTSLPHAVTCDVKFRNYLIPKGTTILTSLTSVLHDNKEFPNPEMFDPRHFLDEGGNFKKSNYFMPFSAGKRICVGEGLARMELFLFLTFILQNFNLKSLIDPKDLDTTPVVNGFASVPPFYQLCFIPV
`CC(C)NC(=O)C(=O)N/N=C/c1ccco1`: the inhibition was -7%.

`CCOC(=O)Nc1ccc2c(c1)N(C(=O)CCN1CCN(CCO)CC1)c1ccccc1CC2`: the inhibition is -24.8%.

Regarding `CCOC(=O)CCC(=O)OCC(=O)NC(C)C1CC2CCC1C2` (stereo unspecified), the inhibition is 10.6%.

As to `Cc1ccc(S(=O)(=O)N2CCC(C(=O)OCC(=O)N3CC(=O)Nc4ccccc43)CC2)cc1`, the inhibition is 62.2% (active).

For `O=C(CSc1nnc(-c2ccco2)n1CC1CCCO1)c1ccccc1` (stereo unspecified), the inhibition is 70.4% (active).

Regarding `O=C(CSc1ccccc1)Nc1ccc(NC(=O)c2ccco2)cc1`, the inhibition was 22%.

For `CC(=O)NC1CC2CCCC(C1)N2CC(=O)Nc1ccccc1` (stereo unspecified), the inhibition is 11.5%.

In the case of `COc1ccc(-n2c(Cc3cccn3C)nnc2SCC(=O)Nc2cc(C)cc(C)c2)cc1`, the inhibition is 20.6%.

Take `CCOc1ccc2nc(NCCNS(=O)(=O)c3ccccc3)c(C#N)cc2c1`: the inhibition is 24.6%.

Take `CCCC(=O)C1CCN(Cc2ccccc2)CC1`: the inhibition is 30.5%.

Regarding `COc1ccc(CN2CC(C(=O)NCCN3CCN(c4ccccc4F)CC3)CC2=O)cc1` (stereo unspecified), the inhibition was -6.5%.

`COC(=O)C1C(=O)NCC1c1ccc(OC)cc1` (stereo unspecified): the inhibition was 13.7%.

Turning to `COc1ccc(N2CCN(C3CC(=O)N(c4ccc5c(c4)OCCO5)C3=O)CC2)cc1` (stereo unspecified), the inhibition is 9.7%.

Consider `Cc1ccc(C(=O)NC2CCN(C(=O)N3CCOCC3)CC2)cc1`, for which the inhibition is -1.3%.

With `Cc1cccc(NC(=O)CN2C(=O)CNC2=O)c1`, the inhibition is -10.1%.

In the case of `COc1cc(C(=O)Nc2oc(-c3ccccc3)c(-c3ccccc3)c2C#N)cc(OC)c1OC`, the inhibition was 27.1%.

Regarding `O=C(CNS(=O)(=O)c1ccc(Br)s1)N1CCN(C(=O)c2ccco2)CC1`, the inhibition is 26.7%.

Regarding `CSc1ccc(CCNC(=O)C2CCN(c3nnc(-n4cccc4)s3)CC2)cc1`, the inhibition was 28.8%.

On to `Cn1c(=O)[nH]c(=O)c2c1nc(N1CCN(CCO)CC1)n2CCSc1nc2ccccc2s1`, for which the inhibition was -15.3%.

Regarding `Cc1ccc(N2CCN(/N=C/c3cccs3)CC2)cc1`, the inhibition is 35.3%.

Take `Cc1noc(C)c1CSCC(=O)Nc1nc2ccc(Oc3ccccc3)cc2s1`: the inhibition is 40.8%.

In the case of `COc1ccc(CCNC(=O)c2ccc3c(c2)NC(=O)C(N2CCOCC2)S3)cc1OC` (stereo unspecified), the inhibition is 43.7%.

Take `CCC1CCCCN1C(=O)Nc1cccc(NC(=O)N2CCCCC2CC)c1` (stereo unspecified): the inhibition was -10.7%.

With `COC(=O)c1sccc1NC(=O)CCC1CCCC1`, the inhibition was -0.5%.

In the case of `COc1ccc(/C=N/Nc2nc3ccccc3o2)cc1OC`, the inhibition is -0.5%.

`CC1CCC(NC(=O)c2ccc(N3CCCC3=O)cc2)CC1` (stereo unspecified): the inhibition was -0.4%.

As for `COc1ccc(OC)c(C(=O)c2coc3ccc(O)c(CN4CCOCC4)c23)c1`, the inhibition is 52.4% (active).

As to `O=C(Nn1cc(C(=O)N2CCN(c3ccccc3F)CC2)c2ccccc2c1=O)c1cnccn1`, the inhibition is 9.8%.

For `Cc1cc(SCC(=O)c2ccccc2)nc(SCC(=O)c2ccccc2)n1`, the inhibition is 53.4% (active).

`CCCN(CCC)CCNC(=O)c1cc2c(C)nc3ccccc3c2o1`: the inhibition was -9.3%.

Regarding `C=C(C)CSc1nc(N)c2c3c(sc2n1)CCC3`, the inhibition is 60.4% (active).

`O=C1Nc2cc(Cl)c(Cl)cc2N(O)N1c1cc(Cl)cc(Cl)c1`: the inhibition is -1.7%.

Consider `CCOC(=O)C1Cn2c(nc3c(c2=O)C(C)(CC)Cc2ccccc2-3)S1` (stereo unspecified), for which the inhibition is 97.8% (active).

For `COc1ccc(C)cc1NC(=O)CCS(=O)(=O)c1cccc2nonc12`, the inhibition was 82.1% (active).

With `CC(=O)NC1=NC(=O)CS1`, the inhibition is 6%.

For the molecule `CCOC(=O)Nc1ccc2c(c1)N(C(=O)CN1CCN3CCCC3C1)c1ccccc1CC2` (stereo unspecified), the inhibition is 18.2%.

For the molecule `N#C/C=C1\Sc2ccccc2C(=O)N1CC(=O)N1CCN(S(=O)(=O)c2ccccc2)CC1`, the inhibition is -22.8%.

With `CCOCCCNS(=O)(=O)Cc1ccccc1`, the inhibition is 42.5%.

In the case of `CC(=O)Nc1cccc(Oc2cc(C#N)c(C#N)cc2N2CCOCC2)c1`, the inhibition is 5.2%.

For the molecule `O=C(Cc1ccc(-n2c(=O)[nH]c3ccccc3c2=O)cc1)N1CCN(c2cccc(Cl)c2)CC1`, the inhibition was 40.3%.

Regarding `CCc1ccccc1NC(=O)CSc1nnc([C@@H](NC(=O)OC(C)(C)C)C(C)C)o1`, the inhibition is 8%.

On to `CCCCCCCCOC1OC(CO)C(O)C(O)C1NC(C)=O` (stereo unspecified), for which the inhibition is -4.2%.

Consider `COc1nc(-c2ccc(Cl)cc2)ccc1-c1noc(-c2cccs2)n1`, for which the inhibition was 7%.

With `COc1ccc(OC)c(C(=O)c2ccc(C(=O)O)cc2)c1`, the inhibition was -2.7%.

For `CCOc1cc(-c2nc3cc(C)ccn3c2NCC2CCCO2)ccc1O` (stereo unspecified), the inhibition was 2.7%.

With `CCc1nc(N2CCN(c3nc(C)cc(C)n3)CC2)c2oc3ccccc3c2n1`, the inhibition is 8.3%.

`O=c1[nH][nH]c(C(F)(F)F)c1C=NCc1ccccc1Cl`: the inhibition is 93.3% (active).

For `O=C1c2cccc3cccc(c23)N1CN1CCN(c2ccccn2)CC1`, the inhibition was 1.9%.

For `N#CCCN1CCN(S(=O)(=O)c2ccc(S(=O)(=O)NC3CCCCC3)cc2)CC1`, the inhibition is 13.3%.

Regarding `O=C1NC(Nc2nc3ccccc3s2)(C(F)(F)F)C(=O)N1C1CCCCC1` (stereo unspecified), the inhibition was 68.9% (active).

On to `Cc1cc(C)cc(N(CC(=O)NCC2CCCO2)S(=O)(=O)c2c(C)noc2C)c1` (stereo unspecified), for which the inhibition is 82.9% (active).

With `COc1ccccc1NC(=O)CSc1nnc(Cc2cccn2C)n1-c1ccc(F)cc1`, the inhibition was 66.3% (active).

On to `COc1ccc(CCN(C(=O)COc2ccccc2)c2nc(-c3ccccc3)cs2)cc1OC`, for which the inhibition is 35.3%.

For the molecule `O=C(NC1CCN(Cc2ccccc2)CC1)c1ccccc1F`, the inhibition was 6.3%.

Consider `O=C(CN1CCOCC1)N1CCCc2c1c(=O)oc1ccc(OCc3ccccc3)cc21`, for which the inhibition is 29.5%.

With `Cc1cc(N/C=C\C(=O)c2ccc(Cl)c(Cl)c2)no1`, the inhibition was 40.4%.

For `Fc1ccccc1CCNc1nnnn1-c1ccccc1`, the inhibition is 73.1% (active).

For `Nc1nc2n(n1)C(c1ccco1)CC(c1ccc(Cl)c(Cl)c1)N2` (stereo unspecified), the inhibition was 31%.

For the molecule `O=C(Nc1cccc2ncccc12)c1ccc(-c2ccc(Cl)cc2Cl)o1`, the inhibition is -13.7%.

As for `CN(c1nc2ccccc2n2c(-c3ccco3)nnc12)S(=O)(=O)c1ccccc1`, the inhibition is 1.3%.

Turning to `CCOC(=O)c1c(-n2cnnn2)sc(C)c1C`, the inhibition was 7.5%.

On to `COc1cc(=O)[nH]c(=O)n1C(=O)Cc1ccccc1`, for which the inhibition was 5.6%.

For the molecule `COc1ccccc1C(=O)N1CCN=C1SCc1cccnc1`, the inhibition is 88.2% (active).

In the case of `CC(CCO)Nc1nc2c([nH]1)c(=O)n(C)c(=O)n2C` (stereo unspecified), the inhibition was 0.9%.

As for `CN(C)c1ccc(/C=C2\NC(=S)N(Cc3ccccc3)C2=O)cc1`, the inhibition was 57.6% (active).

Turning to `O=C(Nc1nc2ccc(S(=O)(=O)N3CCCC3)cc2s1)C1CCCO1` (stereo unspecified), the inhibition was -2.2%.

Consider `COc1ccc(NC(=O)Nc2ccc3nc(C)c(C)nc3c2)cc1`, for which the inhibition was 3.2%.

As to `CC1CCN(C(=O)CN(c2ccc(Oc3ccccc3)cc2)S(C)(=O)=O)CC1`, the inhibition is 28.4%.

Regarding `C/C(=C(\C#N)C(=O)NCCCN1CCOCC1)N(C)C`, the inhibition was -11.3%.

With `O=C(NCc1ccc2c(c1)OCO2)c1cc2c(s1)CS(=O)(=O)C2`, the inhibition is 28.8%.

For the molecule `N#CCCN(CCC#N)c1nnc(-c2ccccc2)s1`, the inhibition was 29%.

Regarding `Cn1c(SCc2c(F)cccc2Cl)nnc1-c1cnccn1`, the inhibition was 25.9%.

Take `CSc1ccccc1NC(=O)c1cc(C2CC2)on1`: the inhibition was 31.1%.

For `O=C1c2cccnc2C(=O)N1Cc1cccs1`, the inhibition is 21.3%.

Regarding `CCn1nc(C(=O)OCC(=O)N2c3ccccc3CC2C)c2ccccc2c1=O` (stereo unspecified), the inhibition is 66.9% (active).

Turning to `c1csc(CN2CCN(Cc3cccs3)C2c2cccs2)c1`, the inhibition is 16.8%.

Take `Cc1ccc(OCC(=O)Nc2ccc(-c3nnc(-c4ccco4)o3)cc2)cc1`: the inhibition was 44.4%.

As to `Cc1cc(N=CC2=C(O)CCCC2=O)no1`, the inhibition is 2.1%.

Take `O=C(CSc1n[nH]c(-c2cccnc2)n1)Nc1ccnc2ccccc12`: the inhibition is 15%.

As to `O=C(O)CN(Cc1ccco1)S(=O)(=O)c1ccccc1`, the inhibition was -12.5%.

With `COc1c(C(=O)N2CCCC2)ccc2ccccc12`, the inhibition was 53% (active).

Take `O=C(CCn1c(=O)[nH]c2ccccc2c1=O)NCCCN1CCN(c2cccc(Cl)c2)CC1`: the inhibition was 13.5%.

Consider `COC(=O)CSC1=C(C#N)C(c2ccccc2OC)C(C(=O)OC)C(=O)N1` (stereo unspecified), for which the inhibition was 55.4% (active).

On to `CC(Oc1ccc(-c2ccccc2)c(F)c1)c1ccn(S(=O)(=O)c2cccc3ccccc23)n1` (stereo unspecified), for which the inhibition was 25%.

Turning to `Cc1cc(NC(=O)CSc2nnc(-c3ccc(Cl)s3)o2)no1`, the inhibition is 32.4%.

On to `Cc1ccc2nc(S(=O)(=O)O)[nH]c2c1`, for which the inhibition was -14.4%.

On to `CCCC(=O)N1c2ccc(-c3csc(N)n3)cc2CC1C` (stereo unspecified), for which the inhibition was 4.4%.

With `Cc1cc(C)cc(N(C(C)C(=O)Nc2c(C)n(C)n(-c3ccccc3)c2=O)S(C)(=O)=O)c1` (stereo unspecified), the inhibition is 62% (active).

Regarding `CCN(CC)S(=O)(=O)c1ccc(N(C)Cc2ccc(C(F)(F)F)cc2)nc1`, the inhibition was 85.1% (active).

Regarding `O=S(=O)(N/N=C\c1cccn1-c1ccccc1)c1ccc2ccccc2c1`, the inhibition was 49.7%.

`CCC(C)Sc1nnc(-c2c[nH]c3ccccc23)n1CCOC` (stereo unspecified): the inhibition was 15.6%.

In the case of `CC(C)(C)c1csc(NC2=NS(=O)(=O)c3ccccc32)n1`, the inhibition is 0.4%.

On to `CCCCc1nnc(NC(=O)CS(=O)(=O)Cc2ccccc2)s1`, for which the inhibition was 8%.

Consider `CCn1cc(C(=O)NCC2CCCO2)c(=O)c2cc(S(=O)(=O)N3CCCCC3)ccc21` (stereo unspecified), for which the inhibition is 13.6%.

Regarding `NC(=O)c1nsc(C(=O)N(CC(=O)NCc2ccc(F)cc2)Cc2ccco2)c1N`, the inhibition is 21.3%.

Regarding `CCC(=O)Nc1ccc(C(=O)Nc2ccc3c(c2)C(=O)N(CC2CCCO2)C3=O)cc1` (stereo unspecified), the inhibition is -1%.

Usually inhibition stands for the change of the read-out against control, counted positive when it falls.
